Measured values from PubChem BioAssay (NCI).
About 83,000 compounds went through this panel and 20% of them were active in at least one assay; those are over-represented in the sample as a whole.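 Negative percent growth values reflect cell death: -40 means 40% of the cells present at the start died, and -100 means all died.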 Active and inactive are the calls of the source. The calls were made as follows: active = growth percent below 10; inactive = the rest.

Experiments:
Assay in all cases: NCI-60 one-dose screen, 48 h (100 = growth as untreated, 0 = no growth, -100 = all killed)
Settings in all cases: 10 µM unless noted
HCT-15 colon = system: HCT-15 colon
HT29 colon = system: HT29 colon
SNB-19 CNS = system: SNB-19 CNS
U251 CNS = system: U251 CNS
PC-3 prostate = system: PC-3 prostate
SK-MEL-5 melanoma = system: SK-MEL-5 melanoma
UACC-62 melanoma = system: UACC-62 melanoma
LOX IMVI melanoma = system: LOX IMVI melanoma
SK-MEL-28 melanoma = system: SK-MEL-28 melanoma
SNB-75 CNS = system: SNB-75 CNS

Compound	growth (HCT-15 colon)	growth (HT29 colon)	growth (SNB-19 CNS)	growth (U251 CNS)	growth (PC-3 prostate)	growth (SK-MEL-5 melanoma)	growth (UACC-62 melanoma)	growth (LOX IMVI melanoma)	growth (SK-MEL-28 melanoma)	growth (SNB-75 CNS)
COc1cccc(N2CCN(CC(=O)N3CCN(c4nnc(-c5ccc(Cl)cc5)c(-c5ccc(Cl)cc5)n4)CC3)CC2)c1	49.5% (inactive)	51% (inactive)	77.1% (inactive)	65.7% (inactive)	15.8% (inactive)	48.4% (inactive)	70.4% (inactive)	65% (inactive)	88.7% (inactive)	–
NS(=O)(=O)c1ccc(-n2nc(-c3ccc(Br)cc3)ccc2=O)cc1	43% [100 µM] (inactive)	63.9% [100 µM] (inactive)	36.5% [100 µM] (inactive)	11.2% [100 µM] (inactive)	78.2% [100 µM] (inactive)	–	53.6% [100 µM] (inactive)	68.1% [100 µM] (inactive)	80.9% [100 µM] (inactive)	–
N#Cc1c(-c2ccccc2)cc(-c2ccccc2)n(CCCC(=O)O)c1=O	92.9% (inactive)	103% (inactive)	98.7% (inactive)	93.3% (inactive)	109% (inactive)	93.5% (inactive)	91% (inactive)	95.4% (inactive)	108% (inactive)	–
CCCCCCCCCCNCCSS(=O)(=O)O	86.4% (inactive)	–	65.9% (inactive)	15% (inactive)	88.7% (inactive)	39.8% (inactive)	4.6% (active)	20.9% (inactive)	51.5% (inactive)	96.1% (inactive)
CCN(CC)CCCCCCCNc1c2ccc(Cl)cc2nc2ccc(OC)cc12	-5.62% (active)	–	-10.1% (active)	-70.2% (active)	-56.1% (active)	-100% (active)	-55% (active)	-7.86% (active)	-77.4% (active)	-94.1% (active)
COc1ccc(CC(=O)Nc2nn3c(-c4cc(C(F)(F)F)cc(C(F)(F)F)c4)nnc3s2)cc1	62.4% (inactive)	83.7% (inactive)	–	70.4% (inactive)	84.8% (inactive)	2.85% (active)	28.6% (inactive)	52.3% (inactive)	84.5% (inactive)	–
CCCCOP(=O)(OCCCC)C(C(=O)OCC)C(CC(=O)OCC)C(=O)OCC (configuration not stated)	86.4% (inactive)	–	100% (inactive)	–	–	109% (inactive)	105% (inactive)	109% (inactive)	104% (inactive)	59.9% (inactive)
CCCCCCCCN(CCO)CCCCCCCC	–	103% (inactive)	113% (inactive)	102% (inactive)	99.3% (inactive)	–	109% (inactive)	102% (inactive)	101% (inactive)	96.5% (inactive)
c1cc[n+](Cc2ccnc3ccccc23)cc1	64.3% (inactive)	–	103% (inactive)	–	80.8% (inactive)	–	104% (inactive)	90.8% (inactive)	104% (inactive)	53.6% (inactive)
Nc1nc2c(c(=O)[nH]1)C1(C(=O)Nc3ccccc31)c1c(nc(N)[nH]c1=O)N2	105% (inactive)	–	104% (inactive)	107% (inactive)	–	–	103% (inactive)	98.2% (inactive)	112% (inactive)	91.5% (inactive)
CC(=O)Nc1c(Cl)cc2c(c1Cl)Cc1cc([N+](=O)[O-])ccc1-2	101% (inactive)	–	95.8% (inactive)	89% (inactive)	72.6% (inactive)	55.9% (inactive)	65.3% (inactive)	86.2% (inactive)	102% (inactive)	36.6% (inactive)
O=C(CSc1nnc(-c2cc(-c3ccccc3)nc3ccccc23)o1)c1ccc(Br)cc1	109% (inactive)	–	93.2% (inactive)	98.2% (inactive)	107% (inactive)	103% (inactive)	94.8% (inactive)	101% (inactive)	113% (inactive)	97.4% (inactive)
O=C(Nc1ccccc1S)c1ccccc1	108% (inactive)	–	100% (inactive)	94.8% (inactive)	88.5% (inactive)	114% (inactive)	86.6% (inactive)	84.9% (inactive)	112% (inactive)	–
COc1ccc(-c2cc(-c3cccnc3)nc(S(=O)(=O)CC(=O)Nc3ccc(C)cc3)c2C#N)cc1OC	95.1% (inactive)	–	94.6% (inactive)	91.7% (inactive)	83.7% (inactive)	72% (inactive)	99.4% (inactive)	88.9% (inactive)	102% (inactive)	78.7% (inactive)
Nc1c(C(=O)Nc2cccc(Cl)c2)sc2nc3c(cc12)C(O)CCC3 (configuration not stated)	18.8% (inactive)	–	65.9% (inactive)	17.4% (inactive)	28.5% (inactive)	28.7% (inactive)	44.6% (inactive)	48.1% (inactive)	55.8% (inactive)	28.8% (inactive)
N#Cc1c(-c2ccccc2)cc(-c2ccccc2)n(CCC(=O)O)c1=O	29.7% (inactive)	19.3% (inactive)	–	38.2% (inactive)	75.3% (inactive)	3.86% (active)	32.3% (inactive)	51% (inactive)	57.3% (inactive)	–
c1ccc2c(-c3nc4ccccc4[nH]3)cccc2c1	27.1% (inactive)	–	52.5% (inactive)	12.5% (inactive)	54.1% (inactive)	–	32.2% (inactive)	34.6% (inactive)	51.5% (inactive)	27.8% (inactive)
COc1ccc(-c2cc(-c3cccnc3)nc3sc(C(=O)Nc4ccccc4)c(N)c23)cc1OC	63.5% (inactive)	–	–	61.3% (inactive)	56.9% (inactive)	75.1% (inactive)	69.3% (inactive)	60% (inactive)	73.3% (inactive)	82.8% (inactive)
N#CC1c2ccccc2C=CN1C(=O)N(c1ccccc1)c1ccccc1 (configuration not stated)	–	57.2% (inactive)	98.5% (inactive)	57.4% (inactive)	60% (inactive)	65.4% (inactive)	61.2% (inactive)	35.6% (inactive)	67% (inactive)	68.6% (inactive)
COc1cc(/C=C2\CN(S(=O)(=O)c3ccc(C)cc3)C/C(=C\c3cc(CN4CCOCC4)c(O)c(OC)c3)C2=O)cc(CN2CCOCC2)c1O	-31.3% (active)	–	12.9% (inactive)	15.5% (inactive)	2.79% (active)	-63.4% (active)	-45.8% (active)	-49.3% (active)	-33.2% (active)	25.8% (inactive)
C=C1CC[C@@H]2[C@](C)(COC(C)=O)[C@H](OC(C)=O)CC[C@@]2(C)[C@@H]1CC(NCc1ccccc1)C1=CCOC1=O (some centres not stated)	41% (inactive)	–	68.2% (inactive)	47.6% (inactive)	10.1% (inactive)	–	38.8% (inactive)	44.6% (inactive)	68.6% (inactive)	76.9% (inactive)
O=C1/C=C/[C@@H](O)[C@@H]2C[C@@H](O)C[C@H]2/C=C/CCC[C@H](CO)O1	26.2% (inactive)	–	48.8% (inactive)	24.1% (inactive)	39.5% (inactive)	-88% (active)	15.8% (inactive)	-44.8% (active)	-18.8% (active)	35.7% (inactive)
COc1ccc(C(=O)/C=C/c2ccc(C)cc2)cc1OC	46.9% (inactive)	–	70.3% (inactive)	27.7% (inactive)	51% (inactive)	74% (inactive)	68.1% (inactive)	48.6% (inactive)	87.4% (inactive)	64.9% (inactive)
Cc1[nH]ccc2cc3nc4ccccc4c3cc12	20.3% (inactive)	–	44.9% (inactive)	26.4% (inactive)	–	–	62% (inactive)	12% (inactive)	54.5% (inactive)	40% (inactive)
COc1cc(NC(C)CCCN)c2nc(C)ccc2c1Oc1ccc(F)cc1 (configuration not stated)	71.2% (inactive)	–	78.8% (inactive)	73.2% (inactive)	63.9% (inactive)	86.2% (inactive)	81.9% (inactive)	51% (inactive)	97.8% (inactive)	64.6% (inactive)
COc1ccc(-c2cnc(SCC(=O)Nc3ccc(-c4nc5ccccc5s4)cc3)n2-c2ccc(OC)cc2)cc1	–	92.7% (inactive)	98.8% (inactive)	109% (inactive)	97% (inactive)	99.4% (inactive)	93.2% (inactive)	95.2% (inactive)	120% (inactive)	93.5% (inactive)
COc1cc(Cl)cc(-c2nn(-c3cccc(NC(=O)c4cc(C(F)(F)F)cc(C(F)(F)F)c4)c3)cc2-c2ccncc2)c1	58.6% (inactive)	–	86.4% (inactive)	60.7% (inactive)	35.6% (inactive)	–	81.4% (inactive)	76.1% (inactive)	78.8% (inactive)	60.8% (inactive)
Cc1cc(C(=O)Nc2ccc3cc(CN4CCOCC4)ccc3n2)c(C)n1-c1ccccc1	40.4% (inactive)	–	77% (inactive)	46.3% (inactive)	4.55% (active)	-38.1% (active)	7.01% (active)	24.2% (inactive)	27.9% (inactive)	15.5% (inactive)
O=C1C2C(C(=O)N1CC[Se][Se]CCN1C(=O)C3C(C1=O)[C@H]1C=C[C@@H]3C1)[C@H]1C=C[C@@H]2C1 (some centres not stated)	1.11% (active)	-8.38% (active)	–	-90.5% (active)	-12.8% (active)	-53.9% (active)	-60.8% (active)	-26% (active)	-3.71% (active)	–
COc1ccccc1NC(=O)c1sc2nc3c(cc2c1N)C(=O)CCC3	47.3% (inactive)	–	64.6% (inactive)	65.1% (inactive)	65.9% (inactive)	38.9% (inactive)	44.4% (inactive)	79.4% (inactive)	59.1% (inactive)	56.6% (inactive)
